In the library only some 2.6% were active in any assay of this set; here they are far more common.
M18AAP inhibitor – PfM18AAP inhibitors, malaria aminopeptidase, primary screen, biochemical, QFRET, recombinant enzyme | M18 aspartyl aminopeptidase (Plasmodium falciparum 3D7) | H-Glu-NHMec fluorogenic cleavage | inhibition, % at 7.35 µM | 290,000 tested, 1.2% active;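 active = inhibition above the campaign mean inhibition over all tested compounds plus 3 SD, cut at about 28% in these data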;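 note: 0% = plate median of test compound wells and 100% = 2 mM ZnCl2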
Platelet DG rel – inhibitors of platelet dense granule secretion, primary screen, cell-based, MLPCN, human platelets. human platelet-rich plasma, SFLLRN dense granule ATP release, luminescence. inhibition, %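 (compounds screened at 7.5 µM in platelet-rich plasma)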. 300,000 tested, 0.22% active. AID 1663, 2009;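 active = mean replicate score, as percent of positive control, at or above 50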
ABHD5 PLIN5 PPI – ABHD5-PLIN5 interaction inhibitors, primary screen, cell lysate, split luciferase complementation, luminescence; Perilipin-5 (Homo sapiens) + 1-acylglycerol-3-phosphate O-acyltransferase ABHD5 (Homo …; Split G. princeps luciferase complementation, 4 h; inhibition, % at 4 µM; 360,000 tested, 0.78% active;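 active = inhibition above the mean inhibition across every tested compound plus 3 SD, cut at about 22% in these data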;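 note: 0% = DMSO only wells and the 100% control is not disclosed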
Target sequence (Q00G26 whole entry, looked up): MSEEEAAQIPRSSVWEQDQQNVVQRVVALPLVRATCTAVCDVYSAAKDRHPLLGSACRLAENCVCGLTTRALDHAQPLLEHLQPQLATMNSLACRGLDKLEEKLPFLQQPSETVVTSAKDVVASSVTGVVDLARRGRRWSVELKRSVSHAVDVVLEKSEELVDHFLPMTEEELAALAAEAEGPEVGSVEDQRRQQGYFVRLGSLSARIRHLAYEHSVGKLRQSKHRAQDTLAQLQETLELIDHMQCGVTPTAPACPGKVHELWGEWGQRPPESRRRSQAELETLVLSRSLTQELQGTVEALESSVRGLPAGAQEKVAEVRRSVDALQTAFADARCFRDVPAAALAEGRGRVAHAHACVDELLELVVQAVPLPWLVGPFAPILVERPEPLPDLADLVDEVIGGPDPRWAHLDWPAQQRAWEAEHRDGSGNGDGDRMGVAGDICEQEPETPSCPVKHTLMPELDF
Target sequence (Q8WTS1 whole entry, looked up): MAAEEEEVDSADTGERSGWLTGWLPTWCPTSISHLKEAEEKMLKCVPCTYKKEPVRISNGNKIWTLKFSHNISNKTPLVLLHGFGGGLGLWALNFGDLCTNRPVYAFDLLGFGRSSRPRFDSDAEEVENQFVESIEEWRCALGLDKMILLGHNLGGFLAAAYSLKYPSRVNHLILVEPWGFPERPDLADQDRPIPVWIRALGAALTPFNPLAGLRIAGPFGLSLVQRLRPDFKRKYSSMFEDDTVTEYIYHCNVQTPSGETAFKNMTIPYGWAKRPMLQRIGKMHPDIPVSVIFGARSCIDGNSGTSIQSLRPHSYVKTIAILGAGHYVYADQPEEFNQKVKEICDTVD
Rce1 inh – yeast Rce1p protease inhibitors, primary screen, biochemical, fluorescence, cell-free homogeneous | AID 2563, 2010 | yeast membranes, quenched prenylated peptide cleavage fluorescence | calls only | 290,000 tested, 0.27% active | CAAX prenyl protease 2 (Saccharomyces cerevisiae (strain ATCC 204508 / S288c)), Q03530;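 active = fall in fluorescence gain of 50% or more versus controls, with final raw signal at or below 3038400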;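 note: plate controls were neutral control wells for no effect and wells lacking membranes for full effect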
Exocytosis inh – LAMP-1 surface exposure blockers, TALL-104 cells – cell-based, flow cytometry, MLPCN library, primary screen; inhibition, % at 10 µM; TALL-104 LAMP-1 surface exposure; cells stimulated with thapsigargin and PMA; 360,000 tested, 0.66% active;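 active = inhibition above about 55%, limit read from the data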
Granule exo CP1 – inhibitors of lytic granule exocytosis, confirmation, TALL-104 cells, flow cytometry, Cherry Pick01; AID 651954, 2012; inhibition, % at 10 µM; 1,500 tested, 11% active; shares compounds with Exocytosis inh; LAMP-1 externalization; stimulated with PMA plus thapsigargin; in the data active = inhibition above about 60%;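 note: 0% = stimulated vehicle wells and 100% = unstimulated wells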
Numbers without * were called inactive; i = inactive; nt = no result given; ! = not confirmed by another sample.

SMILES	M18AAP inhibitor	Platelet DG rel	ABHD5 PLIN5 PPI	Rce1 inh	Exocytosis inh	Granule exo CP1
Cc1nc2c(C(=O)NCCC(C)C)c[nH]n2c(=O)c1Cc1ccccc1F	-7	-5	-4	i	-2	nt
CCOC(=O)c1sc(=S)n(-c2ccc(F)c(F)c2)c1N	-7	5	-1	i	-1	nt
O=C1CCN(C(=O)c2cccs2)c2ccccc21	1	10	6	i	2	nt
COc1cc(C(C)=O)ccc1OCC(=O)NCC(c1ccc(F)cc1)N1CCOCC1 (stereo not given)	nt	nt	0	nt	62*	-5
Cc1cccc(S(=O)(=O)Nc2ccc(S(=O)(=O)Nc3nccs3)cc2)c1	nt	nt	4	nt	61*	-16
CC(=O)Nc1cccc(-n2c(=O)n(Cc3ccccc3)c(=O)c3[nH]cnc32)c1	-2	-5	3	i	56*	-4
Cc1ccc(-c2nc3c(c(=O)[nH]c(=O)n3Cc3ccccc3)n2C)o1	-4	nt	15	nt	98*	-12
Clc1ccc(C2Nc3cccc4cccc(c34)N2)c(Cl)c1	nt	nt	13	nt	74*	7
c1ccc(COc2ccc(-c3cc4nc(NCCN5CCOCC5)ccn4n3)cc2)cc1	nt	nt	10	nt	61*	15
CCC1(C)CC2(CCCN(CCC(O)(c3ccccc3)c3ccccc3)C2)CCO1 (stereo not given)	-3	6	-8	i	58*	-11
COc1ccc(N2C(=O)CC(Sc3n[nH]c(-c4ccccc4)n3)C2=O)cc1 (stereo not given)	-20	0	7	i	88*	85*
CCCCCCN1C[C@H](n2cc(-c3ccc(F)cc3)nn2)[C@@H](O)C[C@@H]1c1ccc(Cl)cc1	nt	nt	1	nt	58*	35
CCn1c(CN2CCN(c3cccc(C)c3C)CC2)n[nH]c1=S	12	3	-8	i	0	nt
C=CC[C@H]1Cc2c(cccc2[N+](=O)[O-])[C@H](CC=C)N1	7	1	1	i	0	nt
O=C(NC1CCCCCCC1)c1c(Cl)cccc1Cl	nt	14	3	nt	-8	nt
CCOC(=O)C1(Cc2cccc(OC)c2)CCN(C/C=C/c2ccccc2)CC1	-3	-3	1	i	64*	-12
C=CCNS(=O)(=O)c1ccc(C(=O)OCc2cc(=O)oc3cc(OC)ccc23)cc1	-1	1	-3	i	-3	nt
COc1ccccc1Cc1c(-c2ccco2)nc2ccc(Cl)cn12	nt	nt	27*	nt	82*	4
OCCN1CCN(c2cc(-c3ccc4ccccc4c3)nc3ccnn23)CC1	nt	nt	1	nt	59*	-12
O=C(OCCNc1nc(-c2ccccc2)nc2ccccc12)c1cccnc1	4	3	9	i	-1	nt
COc1ccccc1C(=O)Nc1ccc2c(c1)CCCN2C(=O)c1cccs1	3	25	0	i	-1	nt
N#Cc1nc(COc2ccccc2Cl)oc1NCc1ccco1	3	-3	4	i	56*	-8
Cc1csc2nc(CSc3nc4ccccc4o3)c(Br)n12	3	-1	0	i	-4	nt
Cc1ccc(/C=N/NC(=O)CSc2nc3ccccc3n2Cc2ccccc2)o1	4	-6	-2	i	-1	nt
O=C(c1ccco1)N1CCN(c2nc3ccccc3n3nnnc23)CC1	1	nt	7	i	56*	-4
SMILES	M18AAP inhibitor	Platelet DG rel	ABHD5 PLIN5 PPI	Rce1 inh	Exocytosis inh	Granule exo CP1
CCOC(=O)c1nnc(-c2ccc(C)cc2)nc1Oc1ccccc1Cl	0	-6	3	i	67*	8
CCc1nc2ccc(C(=O)NC3CCN(Cc4ccccc4)CC3)cn2c1N(C)Cc1cc2ccccc2s1	nt	nt	13	nt	59*	65*
COc1ccc(C(CNC(=O)COc2cccc(C(F)(F)F)c2)N2CCCC2)cc1 (stereo not given)	nt	nt	10	nt	-3	nt
CCCCNC(=O)COCc1cc(-c2ccc3c(c2)OCO3)on1	3	-11	-5	i	-1	nt
Fc1ccc(CNCCC(Cc2ccccc2)c2ccco2)cc1 (stereo not given)	-5	9	2	i	78*	-11
COCCCNC(=O)C1CCN(S(=O)(=O)N(CC(C)C)CC(C)C)CC1	2	3	-3	i	-5	nt
CCOc1ccc(S(=O)(=O)Nc2cccc(C(=O)N3CCN(c4ccccn4)CC3)c2)cc1	nt	nt	1	nt	56*	-3
COc1cccc(-c2cnc3c(NC(C)=O)cc(-c4ccsc4)cn23)c1	nt	nt	2	nt	77*	91*
CCOc1cc(C#N)c(NC(=O)c2ccnn2C)cc1OCC	3	5	10	i	-2	nt
O=C(O)c1cccc(-c2ccc(/C=N/NC(=O)c3cccnc3)o2)c1	-3	-4	0	i	3	nt
O=C(Nc1ccc(S(=O)(=O)N2CCOCC2)cc1)C1CCN(S(=O)(=O)c2ccccc2)CC1	nt	-28	-22	i	4	nt
O=c1c2cc(F)ccc2sn1-c1ccccc1Cl	nt	nt	-8	nt	64*	103*
c1ccc(CNc2ncn[nH]2)cc1	nt	nt	8	nt	-9	nt
CCCCCCCCN1C(=O)[C@H](CC(=O)NCCCOCCCC)C[C@@]2(C(=O)OC)CC(C)(C)CC=C12	nt	nt	19	nt	60*	5
CCN(CC)CCCN(C(=O)c1ccc(Br)cc1)c1nc(-c2ccc(OC)cc2)cs1	1	-4	17	i	63*	-9
COc1ccc(CNC(=O)C(c2ccc(C)o2)N(Cc2cccs2)C(=O)Cc2cccs2)cc1 (stereo not given)	-4	-2	0	i	77*	8
CCCCN(CC)CCNC(=O)c1cc2c(=O)n(C)c3ccccc3c2s1	-1	4	2	i	19	nt
Cc1ccccc1CN1CCc2cc([N+](=O)[O-])ccc21	6	-20	3	i	115*	-1
COC(=O)c1ccc(N2CCCCC2)c(NC(=O)c2ccco2)c1	4	-2	-6	i	93*	-4
Cc1c(NC(=O)CSc2nccn2C)c(=O)n(-c2ccccc2)n1C	-3	9	-2	i	-1	nt
COc1cccc(OC)c1OCCN1CCN(C(c2ccccc2)c2ccccc2)CC1	-10	2	0	i	62*	-10
O=C(Nc1ccc(N2CCCC2)c(Cl)c1)c1ccc([N+](=O)[O-])o1	12	nt	7	nt	-2	nt
O=C(Nc1ccc(NS(=O)(=O)c2ccccc2)cc1)c1cccnc1	-1	2	-4	i	-4	nt

Screening data as filed in PubChem BioAssay.
